Data taken from PubChem BioAssay (Tox21).
Records with an inconclusive call do not appear. Active and inactive are the calls of the source. Unless noted, the call rests on the fitted dose curve; in most records, active means well fitted curve in the direction sought with a large enough effect in the repeat runs; inconclusive means weak or mixed curves; inactive means no such curve, though single readings can be large; an effect the other way counts as inactive or inconclusive.

Assays:
[1] = qHTS assay to identify small molecule agonists of the peroxisome proliferator-activated receptor delta (PPARd) signaling pathway - cell viability counter screen (AID 743211); further: nearly all actives have a fitted effect of over 55% in size
Outline: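 Multiplexed format: after the 2 h room-temperature LiveBLAzer B/G FRET step, CellTiter-Glo was added to the same wells. Luminescence after 30 min gave cell viability; compound exposure was 17 h at 37C.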

[2] = target: Peroxisome proliferator-activated receptor delta (Homo sapiens) (UniProt Q03181); assay: qHTS assay to identify small molecule agonists of the peroxisome proliferator-activated receptor delta (PPARd) signaling pathway (AID 743212; calls by dose curve)
Outline: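 GeneBLAzer PPARd UAS-bla HEK293H cells (beta-lactamase reporter under UAS control), plated and rested 5 h at 37 C, then exposed to compounds in DMSO at 37 C; LiveBLAzer B/G FRET substrate added, 2 h room temperature, fluorescence read.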

[3] = qHTS assay to identify small molecule antagonists of the peroxisome proliferator-activated receptor delta (PPARd) signaling pathway - cell viability counter screen (AID 743213); further: nearly all actives have a fitted effect of over 50% in size
Outline: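 HEK293H cells with the PPARd UAS-bla reporter, co-treated 17 h at 37 C with compounds and L165041 (300 nM final), were lysed with CellTiter-Glo. Luminescence indicated viable cell content.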

[4] = target: Peroxisome proliferator-activated receptor delta (Homo sapiens) (UniProt Q03181); assay: qHTS assay to identify small molecule antagonists of the peroxisome proliferator-activated receptor delta (PPARd) signaling pathway (AID 743215; active means well fitted inhibition curve with a large enough effect in the signal ratio in the repeat runs, not every such curve was filed as active; the % refers to the signal ratio;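 further: cells stimulated with agonist L165041 at 300 nM final during compound exposure; series mostly up to about 62 µM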)
Outline: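 PPARd-bla HEK293H cells (UAS-bla reporter) preincubated 5 h, then given compound plus 300 nM final L165041 agonist for 17 h at 37 C. Beta-lactamase activity read by LiveBLAzer B/G FRET substrate fluorescence after 2 h at room temperature.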

[5] = target: Bile acid receptor (Homo sapiens) (UniProt Q96RI1); assay: qHTS assay to identify small molecule antagonists of the farnesoid-X-receptor (FXR) signaling pathway (AID 743217; active means well fitted inhibition curve with a large enough effect in the signal ratio in the repeat runs, not every such curve was filed as active; the % refers to the signal ratio)
Outline: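 FXR-UAS-bla HEK 293T cells (beta-lactamase reporter) given compound plus chenodeoxycholic acid (50 uM final), 16 h at 37C. LiveBLAzer B/G FRET substrate added for 2 h at room temperature; fluorescence read.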

[6] = qHTS assay to identify small molecule agonists of the farnesoid-X-receptor (FXR) signaling pathway - cell viability counter screen (AID 743218); further: nearly all actives have a fitted effect of over 45% in size
Outline: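 FXR-UAS-bla HEK 293T cells exposed to compounds for 16 h at 37C. Cytotoxicity read in the same wells by CellTiter-Glo luminescence after 30 min at room temperature, following the beta-lactamase FRET read.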

[7] = target: Bile acid receptor (Homo sapiens) (UniProt Q96RI1); assay: qHTS assay to identify small molecule agonists of the farnesoid-X-receptor (FXR) signaling pathway (AID 743220; active means well fitted activation curve with a large enough effect in the signal ratio in the repeat runs, not every such curve was filed as active; the % refers to the signal ratio)
Outline: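 Beta-lactamase reporter under UAS control in GeneBLAzer FXR HEK 293T cells (5000/well) measured with LiveBLAzer FRET substrate after 2 h at room temperature. Compound exposure lasted 16 h at 37C.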

[8] = qHTS assay to identify small molecule antagonists of the farnesoid-X-receptor (FXR) signaling pathway - cell viability counter screen (AID 743221; active means well fitted cell-killing curve with a large enough effect in the repeat runs, not every such curve was filed as active; further: nearly all actives have a fitted effect of over 50% in size)
Outline: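 CellTiter-Glo, 30 min RT, luminescence; same wells as the LiveBLAzer FRET read. Cells: FXR-UAS-bla HEK 293T. Treatment: compound with chenodeoxycholic acid 50 uM final, 16 h at 37 C.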

[9] = qHTS assay to identify small molecule agonists of the vitamin D receptor (VDR) signaling pathway - cell viability counter screen (AID 743224); further: series mostly up to about 63 µM; nearly all actives have a fitted effect of over 50% in size
Outline: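 VDR-bla cells, 4 h after plating, exposed to compounds for 16 h at 37C; viability then read in the same wells as CellTiter-Glo luminescence after 30 min at room temperature, following the bla FRET read.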

[10] = qHTS assay to identify small molecule antagonists of the vitamin D receptor (VDR) signaling pathway - cell viability counter screen (AID 743225); further: nearly all actives have a fitted effect of over 50% in size
Outline: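 Cytotoxicity toward the VDR-bla HEK 293T line was scored by ATP-based CellTiter-Glo luminescence, read in the wells already used for the beta-lactamase readout after 16 h compound treatment under 3 nM 1-alpha,25-dihydroxyvitamin D3 stimulation.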

[11] = qHTS assay to identify small molecule agonists of the NFkB signaling pathway (AID 1159509; active means well fitted curve in the direction sought with a large enough effect in the signal ratio in the repeat runs, not every such curve was filed as active; the % refers to the signal ratio; further: series mostly up to about 61 µM)
Outline: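 NFkB-bla ME-180 cells with a beta-lactamase reporter under an NF-kB response element were plated overnight, treated with compounds in DMSO for 5 hr at 37 C, then loaded with FRET substrate for 1.5 hr at room temperature.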

[12] = qHTS assay to identify small molecule agonists of the NFkB signaling pathway - cell viability counter screen (AID 1159515; calls by dose curve; further: series mostly up to about 61 µM; nearly all actives have a fitted effect of over 55% in size)
Outline: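 NFkB-bla ME-180 cells, 2,000/well, plated overnight at 37 C; compound added for 5 hr at 37 C. Viability read in the same wells as the bla reporter, by CellTiter-Glo luminescence after 30 min at room temperature.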

[13] = qHTS assay to identify small molecule agonists of the endoplasmic reticulum stress response signaling pathway (AID 1159516; active means well fitted activation curve with a large enough effect in the signal ratio in the repeat runs, not every such curve was filed as active; the % refers to the signal ratio)
Outline: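 CellSensor ESRE-bla HeLa cells, 1,500 per well, plated overnight, then exposed to compounds for 5 hr at 37 C. Beta-lactamase reporter read with LiveBLAzer B/G FRET substrate after 2 hr at room temperature, 405 nm excitation, 460 and 530 nm emission.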

[14] = qHTS assay to identify small molecule agonists of the endoplasmic reticulum stress response signaling pathway - cell viability counter screen (AID 1159517; calls by dose curve)
Outline: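 Luminescence readout: CellTiter-Glo, 30 min RT, same wells as the ESRE-bla reporter read. HeLa ESRE-bla, 1,500 cells/well, o/n 37 C; cpd 5 hr 37 C/5% CO2.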

[15] = qHTS assay to identify small molecule antagonists of the retinoid-related orphan receptor gamma (ROR-gamma) signaling pathway - cell viability counter screen (AID 1159520); further: nearly all actives have a fitted effect of over 50% in size
Outline: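 Tet-on ROR gamma CHO cells (1,000/well) were plated 4 hr, given compounds in DMSO for 2 hr at 37 C, then induced with 1 uM final doxycycline for 16 hr. Viability was read as ATP by CellTiter-Glo luminescence after 30 min.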

[16] = target: Nuclear receptor ROR-gamma (Homo sapiens) (UniProt P51449); assay: qHTS assay to identify small molecule antagonists of the retinoid-related orphan receptor gamma (ROR-gamma) signaling pathway (AID 1159521)
Outline: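 Readout: ONE-Glo luciferase luminescence, 30 min at room temperature. System: Tet-on RORγ CHO, RORE-LUC. Sequence: compound 2 h, doxycycline 1 uM final, 16 h at 37 C.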

[17] = qHTS assay to identify small molecule agonists of the AP-1 signaling pathway - cell viability counter screen (AID 1159525; calls by dose curve; further: nearly all actives have a fitted effect of over 55% in size)
Outline: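 ME-180 AP-1-bla, 2500 cells/well, Opti-MEM + 0.5% dialyzed FBS; overnight 37 °C; cpd 15-pt titration, 5 h 37 °C; CellTiter-Glo 30 min RT; luminescence read; normalised to TOAB and DMSO controls.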

[18] = qHTS assay to identify small molecule agonists of the AP-1 signaling pathway (AID 1159526; calls by dose curve)
[19] = target: Vitamin D3 receptor (Homo sapiens) (UniProt P11473); assay: qHTS assay to identify small molecule agonists of the vitamin D receptor (VDR) signaling pathway (AID 743222; calls by dose curve)
Outline: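 VDR-bla cells plated 4 h at 37 C, then exposed to compounds for 16 h at 37 C. Beta-lactamase reporter activity measured by fluorescence after 2 h room-temperature loading with LiveBLAzer B/G FRET substrate.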

[20] = target: Vitamin D3 receptor (Homo sapiens) (UniProt P11473); assay: qHTS assay to identify small molecule antagonists of the vitamin D receptor (VDR) signaling pathway (AID 743223; active means well fitted inhibition curve with a large enough effect in the signal ratio in the repeat runs, not every such curve was filed as active; the % refers to the signal ratio)
Outline: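 After VDR-bla cells are plated and left 4 h at 37C, DMSO-dissolved compounds and 3 nM (final) calcitriol agonist are added. Incubation continues 16 h at 37C; FRET beta-lactamase substrate then develops 2 h at room temperature.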

Measured: outcome

Sequence of Vitamin D3 receptor (Homo sapiens) (P11473 whole entry, looked up): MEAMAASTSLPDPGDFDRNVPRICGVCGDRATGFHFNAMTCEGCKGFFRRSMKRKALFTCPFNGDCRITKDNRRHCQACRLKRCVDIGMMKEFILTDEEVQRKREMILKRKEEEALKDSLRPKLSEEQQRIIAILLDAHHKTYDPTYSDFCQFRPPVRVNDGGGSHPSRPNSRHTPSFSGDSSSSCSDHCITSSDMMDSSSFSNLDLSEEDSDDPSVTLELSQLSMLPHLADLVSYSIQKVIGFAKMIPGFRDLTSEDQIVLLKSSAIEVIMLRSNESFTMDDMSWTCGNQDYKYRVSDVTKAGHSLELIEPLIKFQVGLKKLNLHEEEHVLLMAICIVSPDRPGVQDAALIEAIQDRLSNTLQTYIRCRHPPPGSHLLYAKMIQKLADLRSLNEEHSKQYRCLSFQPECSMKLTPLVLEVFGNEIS
Sequence of Peroxisome proliferator-activated receptor delta (Homo sapiens) (Q03181 whole entry, looked up): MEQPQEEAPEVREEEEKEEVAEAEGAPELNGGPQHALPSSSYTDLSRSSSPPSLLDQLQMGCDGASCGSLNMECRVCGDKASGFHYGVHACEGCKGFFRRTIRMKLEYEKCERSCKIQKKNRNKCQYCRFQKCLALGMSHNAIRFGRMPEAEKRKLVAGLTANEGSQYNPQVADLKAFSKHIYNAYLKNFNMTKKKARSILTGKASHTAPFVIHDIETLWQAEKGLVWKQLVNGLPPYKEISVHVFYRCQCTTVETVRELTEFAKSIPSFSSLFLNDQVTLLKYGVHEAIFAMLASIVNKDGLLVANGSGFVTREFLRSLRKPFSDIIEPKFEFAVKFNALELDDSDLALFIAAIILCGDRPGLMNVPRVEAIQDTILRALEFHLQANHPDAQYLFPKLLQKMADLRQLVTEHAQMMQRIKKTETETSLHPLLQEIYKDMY
Sequence of Bile acid receptor (Homo sapiens) (Q96RI1 whole entry, looked up): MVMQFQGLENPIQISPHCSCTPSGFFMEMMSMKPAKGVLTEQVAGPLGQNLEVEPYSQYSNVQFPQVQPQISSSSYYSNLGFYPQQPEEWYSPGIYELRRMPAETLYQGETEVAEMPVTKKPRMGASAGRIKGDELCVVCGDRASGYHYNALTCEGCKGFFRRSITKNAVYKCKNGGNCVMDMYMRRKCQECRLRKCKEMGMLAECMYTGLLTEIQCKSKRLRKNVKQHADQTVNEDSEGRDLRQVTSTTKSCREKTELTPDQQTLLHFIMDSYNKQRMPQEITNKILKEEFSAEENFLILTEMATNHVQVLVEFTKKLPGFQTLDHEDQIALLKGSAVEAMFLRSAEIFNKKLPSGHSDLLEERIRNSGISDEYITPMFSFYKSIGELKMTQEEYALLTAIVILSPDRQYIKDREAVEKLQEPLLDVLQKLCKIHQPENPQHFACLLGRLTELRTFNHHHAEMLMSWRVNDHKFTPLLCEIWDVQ

CC(=O)C(C)O (stereo not drawn)
not listed: [19] | [20]
inactive: all other assays above

Cc1ccc(N)cc1S(=O)(=O)O
not listed: [19] | [20]
inactive: all other assays above

CSc1cnccn1
not listed: [6] | [8]
inactive: all other assays above

C=CCCCCCCCCC(=O)OCCCC
not listed: [19]
inactive: all other assays above

C[Si]1(C)O[Si](C)(C)O[Si](C)(C)O[Si](C)(C)O[Si](C)(C)O1
not listed: [5] | [7] | [20]
inactive: all other assays above

CCCCCc1cccc(=O)o1
not listed: [6] | [8] | [10] | [19] | [20]
inactive: all other assays above

CC(O)COC(C)(C)C (stereo not drawn)
not listed: [5] | [6] | [7] | [19]
inactive: all other assays above

CNCCS(=O)(=O)O
not listed: [5] | [6] | [7] | [20]
inactive: all other assays above

OCC1(CO)COCOC1
not listed: [3] | [19] | [20]
inactive: all other assays above

O=C(CN1CCNCC1)NC1CCCCC1
not listed: [5] | [7] | [19] | [20]
inactive: all other assays above

CC(C)C1OCCN1CCOC(=O)NCCCCCCNC(=O)OCCN1CCOC1C(C)C (stereo not drawn)
not listed: [5] | [7] | [9] | [19] | [20]
inactive: all other assays above

O=C1OCCO1
not listed: [3] | [20]
inactive: all other assays above

C=CC(=O)CCCCC
not listed: [4] | [5] | [7] | [9] | [10] | [19] | [20]
inactive: all other assays above

COC(=O)CCCCC(=O)O
not listed: [5] | [6] | [7] | [8] | [19] | [20]
inactive: all other assays above

COc1ccc(CCO)cc1
not listed: [5] | [6] | [7] | [9] | [10]
inactive: all other assays above

CC(C)=CCC[C@@](C)(O)[C@H]1CC=C(C)CC1
not listed: [5] | [7] | [19] | [20]
inactive: all other assays above

COC(C)(OC)OC
not listed: [5] | [7] | [8]
inactive: all other assays above
